{"source": "PubChem BioAssay (EPA / NIEHS)", "key": {"[1]": {"assay": "CPHEA_Stoker_NIS_Cytotoxicity: Cytotoxicity Assessment for CPHEA's Radioactive Iodide Uptake (RAIU) Assay for Sodium/Iodide Symporter (NIS) Inhibition, Stoker and Laws Labs (AID 2283897)", "outline": "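hNIS-HEK293T-EPA human kidney cells were exposed for 2 hours at room temperature to test chemicals (0.001–100uM, 0.5% final DMSO) in HEPES-buffered HBSS, pH 7.4. Viability was read as ATP content by luciferase bioluminescence, loss of signal versus DMSO.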"}, "[2]": {"tested_on": "Sodium/Iodide Symporter (NIS), SLC5A5 (gene 6528)", "assay": "CPHEA_Stoker_NIS_Inhibition_RAIU: CPHEA's Radioactive Iodide Uptake (RAIU) Assay for Sodium/Iodide Symporter (NIS) Inhibition, Stoker and Laws Labs (AID 2283841)", "outline": "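HEK293T cells stably expressing human NIS (hNIS-HEK293T-EPA) were exposed to test chemicals at 0.001–100uM (0.5% final DMSO) with 125I at a final 329pM in HBSS/10mM HEPES pH 7.4. After 2 hours at room temperature and ice-cold washes, intracellular 125I was counted as CPM and normalized to DMSO wells.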"}, "[3]": {"molecular_target": "frog Thyroid hormone Receptor alpha (TRa), thra-a (gene 397942) (UniProt P15204)", "sequence (P15204 whole entry, looked up, the tested form may be a part)": "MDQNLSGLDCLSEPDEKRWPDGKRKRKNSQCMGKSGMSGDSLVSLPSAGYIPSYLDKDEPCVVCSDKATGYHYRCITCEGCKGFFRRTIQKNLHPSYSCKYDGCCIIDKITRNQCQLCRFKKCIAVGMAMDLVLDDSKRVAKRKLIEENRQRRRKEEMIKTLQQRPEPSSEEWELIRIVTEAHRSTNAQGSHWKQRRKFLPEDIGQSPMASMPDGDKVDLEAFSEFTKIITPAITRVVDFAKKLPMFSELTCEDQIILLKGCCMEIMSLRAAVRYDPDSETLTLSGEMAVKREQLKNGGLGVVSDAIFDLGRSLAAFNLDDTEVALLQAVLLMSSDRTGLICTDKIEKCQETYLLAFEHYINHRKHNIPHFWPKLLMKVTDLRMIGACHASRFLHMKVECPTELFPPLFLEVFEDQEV", "assay": "ATG_frTRa_XSP2: Attagene TRANS-FACTORIAL Multi-Species (XSP2) HepG2 Assay for frog Thyroid hormone Receptor alpha (TRa) (AID 2283839)", "outline": "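Chimeric frog TRα-GAL4 activity in human liver cells measures reporter transcript induction 24 h post-dose. Detection uses RT-PCR, HpaI-digested labelled products and fluorescence capillary electrophoresis; DMSO serves as negative control.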"}, "[4]": {"molecular_target": "human Thyroid hormone Receptor beta (TRb), THRB (gene 7068) (UniProt P10828)", "sequence (P10828 whole entry, looked up)": "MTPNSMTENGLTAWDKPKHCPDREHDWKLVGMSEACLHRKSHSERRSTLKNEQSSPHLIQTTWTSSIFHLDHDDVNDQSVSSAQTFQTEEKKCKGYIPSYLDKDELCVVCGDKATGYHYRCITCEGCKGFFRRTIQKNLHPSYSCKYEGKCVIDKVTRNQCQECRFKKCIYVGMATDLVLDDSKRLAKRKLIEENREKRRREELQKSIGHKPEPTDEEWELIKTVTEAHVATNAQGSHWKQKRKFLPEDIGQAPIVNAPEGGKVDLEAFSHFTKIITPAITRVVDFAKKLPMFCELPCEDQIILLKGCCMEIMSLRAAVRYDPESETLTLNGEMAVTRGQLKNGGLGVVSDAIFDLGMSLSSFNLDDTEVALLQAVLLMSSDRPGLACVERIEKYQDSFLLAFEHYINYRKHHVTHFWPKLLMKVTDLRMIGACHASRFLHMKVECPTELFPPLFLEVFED", "assay": "ATG_hTRb_XSP2: Attagene TRANS-FACTORIAL Multi-Species (XSP2) HepG2 Assay for human Thyroid hormone Receptor beta (TRb) (AID 2283840);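 further: actives raise reporter mRNA so potency reflects agonist-like gain of signal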", "outline": "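Gain-of-signal reporter transcription, referenced to DMSO, was measured in transiently transfected HepG2 after 24 h exposure; labeled RT-PCR products were resolved by capillary electrophoresis. Assay medium included 3 nM 6-alpha-fluorotestosterone and 1.5 nM norgestrel.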"}, "[5]": {"assay": "CEETOX_H295R_OHPREG_noMTC: CeeTox H295R High-throughput Steroidogenesis Assay for OH-Pregnenolone (OHPREG), maximum tolerated concentration (MTC) filtered results only (AID 2283912; active means hit-call score of the fitted dose curve at least 0.9, where 1 is the maximum; inactive means score below 0.9)", "details": "actives raise or lower the signal", "outline": "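Steroidogenesis in H295R cells (OECD 456, modified): after 48 h forskolin priming and 48 h chemical treatment, secreted 17alpha-hydroxypregnenolone is measured by HPLC-MS/MS. Activity is fitted in both directions against DMSO; concentrations are not filtered by MTT-based MTC.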"}, "[6]": {"assay": "CEETOX_H295R_OHPROG_noMTC: CeeTox H295R High-throughput Steroidogenesis Assay for OH-Progesterone (OHPROG), maximum tolerated concentration (MTC) filtered results only (AID 2283914; active means hit-call score of the fitted dose curve at least 0.9, where 1 is the maximum; inactive means score below 0.9)", "details": "actives raise or lower the signal", "outline": "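Forskolin 10 uM, 48 h prestim → test cmpd in DMSO (0.1% final), 48 h → medium MTBE extraction → LC-MS/MS quant of 17alpha-OH-progesterone. Bidirectional fit vs DMSO; no MTT-based MTC filtering.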"}}, "note": "Results filed as inconclusive are left out. The source made the active and inactive calls. How the source made its calls, unless noted: active means hit-call score of the fitted dose curve at least 0.9, where 1 is the maximum; inconclusive means response in the unintended direction; inactive means score below 0.9."}
{"compound": "Cc1ccc(C)c(C)c1", "values": [{"measurement": "outcome", "setting": "[1]", "result": "inactive"}]}
{"compound": "CCc1c(C(=O)NN2CCCCC2)nn(-c2ccc(Cl)cc2Cl)c1-c1ccc(Br)cc1", "values": [{"measurement": "outcome", "setting": "[1]", "result": "inactive"}]}
{"compound": "Oc1ccc2ccccc2c1N=Nc1ccccc1", "values": [{"measurement": "outcome", "setting": "[2]", "result": "inactive"}, {"measurement": "outcome", "setting": "[1]", "result": "inactive"}]}
{"compound": "C=CCOC(=O)c1ccccc1C(=O)OCC=C", "values": [{"measurement": "outcome", "setting": "[3]", "result": "inactive"}, {"measurement": "outcome", "setting": "[4]", "result": "inactive"}, {"measurement": "outcome", "setting": "[5]", "result": "inactive"}, {"measurement": "outcome", "setting": "[6]", "result": "inactive"}]}
